The panel holds about 83,000 compounds, 20% with a hit somewhere; the sample as a whole holds those more often.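 Assay: single dose, 48 h. Readout: percent growth (0 = no net growth; negative = cell death). Active: <10.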 A number with no mark means an inactive call. Calls of active or inactive are those of the source.
Tests used:
Assay in all cases: NCI-60 one-dose screen, 48 h (100 = growth as untreated, 0 = no growth, -100 = all killed)
Settings in all cases: 10 µM
NCI-H23 lung = test system: NCI-H23 lung
NCI-H226 lung = test system: NCI-H226 lung
NCI-H322M lung = test system: NCI-H322M lung
HOP-62 NSCLC = test system: HOP-62 NSCLC
NCI-H460 lung = test system: NCI-H460 lung
NCI-H522 lung = test system: NCI-H522 lung
A549/ATCC NSCLC = test system: A549/ATCC NSCLC
786-0 renal = test system: 786-0 renal
COLO 205 colon = test system: COLO 205 colon

SMILES	growth (NCI-H23 lung)	growth (NCI-H226 lung)	growth (NCI-H322M lung)	growth (HOP-62 NSCLC)	growth (NCI-H460 lung)	growth (NCI-H522 lung)	growth (A549/ATCC NSCLC)	growth (786-0 renal)	growth (COLO 205 colon)
CC(=O)c1ccc2c(ccc3ccccc32)c1	102%	94%	105%	115%	101%	93.1%	95.3%	91%	111%
Clc1ccc(-c2n[nH]c3c2Cc2ccccc2-3)cc1Cl	84.6%	94.4%	91.6%	95.1%	105%	-7.44% (active)	37.5%	104%	115%
Nc1nc(OCc2ccccc2)c2[nH]cnc2n1	93.6%	96%	118%	100%	107%	86.5%	105%	87.1%	114%
Cc1cc(C)cc(NCCC#N)c1	108%	112%	118%	115%	107%	106%	151%	111%	131%
COC(=O)c1ccccc1Br	107%	104%	95.6%	77.9%	107%	94.2%	103%	97%	116%
CC1SC(N)=NC1=O (configuration not stated)	94.8%	107%	114%	79.5%	115%	97.5%	102%	95.3%	138%
Cc1cc(=O)[nH]c(NN=C2CCCC2)n1	122%	101%	108%	105%	116%	103%	123%	102%	118%
Cc1ccccc1C1N=C2Oc3ccccc3C=C2C(=O)N1 (configuration not stated)	48.7%	3.49% (active)	37.4%	33.3%	30.6%	-32.7% (active)	33.5%	37.8%	0.577% (active)
COc1cc(C2NC(=O)C(C#N)=C(Nc3cccc(C)c3)S2)ccc1O (configuration not stated)	103%	104%	106%	98.1%	99.5%	47.5%	32.5%	105%	119%
O=[N+]([O-])c1ccc(O)c(S(=O)(=O)O)c1	103%	102%	126%	101%	109%	104%	106%	104%	122%
O=C(O)c1cccc([N+](=O)[O-])c1O	98.9%	104%	97.3%	96%	104%	101%	111%	102%	105%
O=c1cc(-c2ccccc2)[nH]c(=S)[nH]1	101%	103%	97.6%	108%	108%	89.3%	104%	97.5%	119%
O=C(CCl)Nc1ccc2c(c1)C(=O)c1ccc(NC(=O)CCl)cc1C2=O	-68.7% (active)	-11.6% (active)	-36.5% (active)	-64.7% (active)	-45.9% (active)	-65.2% (active)	0.12% (active)	-66.9% (active)	-50.8% (active)
Cc1ccc(Cl)cc1N1C(=O)CC(Sc2ccccc2N)C1=O (configuration not stated)	101%	103%	127%	94.2%	111%	97%	88.6%	106%	110%
Cc1ccncc1C(N)=O	119%	95.4%	104%	98.6%	101%	101%	108%	106%	124%
O=C(Cc1ccccc1)Cc1ccccc1	103%	100%	104%	110%	102%	97%	96%	95.2%	110%
COc1cc2cc(c1Cl)N(C)C(=O)C[C@H](OC(=O)[C@H](C)N(C)C(C)=O)[C@]1(C)O[C@H]1[C@H](C)[C@@H]1C[C@@](O)(NC(=O)O1)[C@H](OC)C=C/C=C(\C)C2	31.1%	3.37% (active)	31.5%	14%	2.87% (active)	-60.8% (active)	38.3%	10.6%	-51.3% (active)
Cc1cccc([N+](=O)[O-])c1Cl	96.4%	98.2%	105%	103%	108%	116%	104%	102%	109%
Cc1cc(/C=C/c2ccc3cc(N(C)C)ccc3[n+]2C)c(C)n1-c1ccccc1	-6.43% (active)	-75.1% (active)	2.15% (active)	-81.5% (active)	-64.8% (active)	-31.7% (active)	-44.9% (active)	-15.9% (active)	-79.5% (active)
O=C1c2ccccc2C(=O)N1OCc1ccccc1	111%	91.4%	93.4%	95.4%	113%	96.5%	122%	99.5%	108%
NC(=O)NC(=O)c1ccc(Cl)cc1	103%	102%	94.3%	94.4%	108%	79.5%	108%	99.6%	105%
CSC[C@H](NC(=O)COc1cccc2cnccc12)C(=O)NC(Cc1ccccc1)C(O)C(=O)N1CSC[C@H]1C(=O)NC(C)(C)C (some centres not stated)	106%	105%	95.7%	110%	125%	72.3%	110%	80.3%	106%
O=C(O)C(O)c1ccccc1 (configuration not stated)	101%	99.1%	99.6%	116%	107%	103%	105%	98.8%	109%
O=S(=O)(O)C(Nc1ccccc1)c1ccccc1 (configuration not stated)	103%	91.5%	97.6%	100%	102%	102%	103%	100%	103%
CCCCC/C=N/Nc1nc(C)cc(=O)[nH]1	98.7%	97.5%	100%	117%	107%	112%	86.8%	102%	121%
C/C(O)=C(\C=N\C(N)=S)C(=O)Nc1ccccc1	94.5%	87.1%	104%	90.9%	99.9%	83.7%	100%	105%	104%

SMILES	growth (NCI-H23 lung)	growth (NCI-H226 lung)	growth (NCI-H322M lung)	growth (HOP-62 NSCLC)	growth (NCI-H460 lung)	growth (NCI-H522 lung)	growth (A549/ATCC NSCLC)	growth (786-0 renal)	growth (COLO 205 colon)
NC(C(=O)O)C(O)c1ccco1 (configuration not stated)	108%	96.6%	107%	104%	108%	137%	102%	98.3%	102%
O=C(O)CCCCNC(=O)c1ccccc1	91%	92.3%	106%	90.8%	106%	89.4%	98.4%	97.5%	108%
O=C(N/N=C/c1ccccc1O)Nc1nn[nH]n1	106%	96.4%	97%	111%	102%	95.4%	108%	108%	109%
N#CCCN(CCCN1CCOCC1)CN1C(=O)c2ccccc2C1=O	102%	97.9%	90.8%	105%	111%	92%	105%	111%	109%
Cc1ccc(/C(C#N)=C/c2ccc3c(c2)OCO3)cc1	71.2%	85.9%	78.8%	78.2%	71.3%	51.4%	57.5%	104%	65.8%
CC(=O)c1sc2c(c1OC(=O)c1ccc(Cl)cc1Cl)c(=O)n(-c1ccccc1)c(=S)n2-c1ccccc1	23.9%	3.85% (active)	-37.3% (active)	9.38% (active)	25.2%	-35% (active)	32.1%	-7.98% (active)	5.77% (active)
CCCCC1C(=O)N(c2ccccc2)N(c2ccccc2)C1=O	109%	95.8%	99.9%	99.3%	114%	102%	106%	98.5%	106%
CNS(=O)(=O)c1ccc(Cl)c(Cl)c1	110%	86.4%	103%	82.3%	109%	97.8%	104%	85.9%	114%
Nc1nc(N)c(N=Nc2ccc(C(=O)O)cc2)c(N)n1	99.6%	108%	104%	106%	117%	-5.11% (active)	51.8%	107%	117%
N#CC1(Nc2ccc3c4c(cccc24)CC3)CCCCC1	93.5%	81.8%	85.1%	92.9%	105%	63.3%	95%	106%	94.7%
Cc1ccc(C(O)C2CC2)cc1 (configuration not stated)	103%	91.9%	97.1%	106%	103%	107%	95.9%	103%	110%
CCCCC(O)c1ccccc1 (configuration not stated)	96.5%	97.2%	101%	110%	105%	108%	100%	104%	105%
CC(=O)Nc1cccc(NC(C)=O)n1	128%	103%	104%	101%	104%	100%	108%	101%	123%
COC(=O)c1cccc(Br)c1	102%	106%	97.5%	92%	109%	102%	116%	110%	121%
CCOC(=O)c1coc(C(=O)OCC)c1C(=O)OCC	100%	111%	120%	119%	111%	128%	108%	108%	128%
COc1cc(/C=N\Nc2ccccc2)ccc1OC(=O)c1ccccc1	79.5%	74.9%	59.8%	77.8%	44.2%	20.6%	68.6%	78.4%	84.8%
COc1cc2nc3cc([N+](=O)[O-])ccc3c(Cl)c2cc1OC	98.6%	56.3%	103%	111%	109%	70.7%	95.7%	104%	112%
O=[N+]([O-])c1ccc(-c2ncc(-c3ccc(Br)cc3)o2)cc1	93.7%	107%	110%	114%	73.4%	-2.2% (active)	30.5%	97.3%	134%
NCCC(=O)c1ccc(Cl)cc1	99.8%	112%	102%	91%	107%	100%	111%	105%	106%
Cc1cc(O)ccc1O	104%	96.1%	98.5%	89.8%	106%	82.9%	108%	75.3%	120%
S=c1sc2ccccc2n1CN1CCCCC1	95.9%	92.9%	99.1%	89.7%	102%	82.3%	99.2%	105%	103%
O=[N+]([O-])c1ccc(Cl)c(S(=O)(=O)O)c1	103%	109%	136%	103%	108%	–	102%	110%	118%
C=CC(O)CCC (configuration not stated)	106%	115%	103%	110%	104%	99.6%	91.5%	105%	119%
CC1CCCC(CC(N)=O)CC1 (configuration not stated)	102%	98.7%	112%	94.9%	98.8%	88.1%	92.8%	110%	107%
O=C(NCO)c1ccccc1	109%	101%	91.6%	97.8%	105%	–	106%	108%	106%

— PubChem BioAssay (NCI)
